A selection: hits, their analogues and other compounds. The true share with any hit is near 7.5%.
Rab9 prom act: activators of Rab9 promoter; Huh7 Rab9 promoter-luciferase reporter, luminescence, 24 h; Potency, µM (titrated, usually from 9.22 µM), for inactives: top-dose activation, negative = inhibition, most hits filed as activators; 320,000 tested, 2.8% active; AID 485297; note: % of control where 0% means no effect; nearly all actives have a fitted effect of over 60% in size
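Luminescence from Amplite-detected luciferase (10 minutes, ambient) reports Rab9 promoter activation. Before that, stable Rab9-luciferase Huh7 cells (1500/well, reduced-serum OP-MEM I plus 10% FBS) were exposed to compound for 24 hours at 37C.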
SMN2 splice enh: enhancers of SMN2 splice variant expression; HEK293 SMN2-luciferase splicing reporter, luminescence, 30-36 h; Potency, µM (top dose mostly 46.1 µM), without a hit: top-dose activity change, positive = activation, hits mostly activators; 210,000 tested, 2.8% active; note: % of control where 0% means no effect; nearly all actives have a fitted effect of over 55% in size
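qHTS luciferase splicing reporter: luminescence rises when SMN2 exon 7 is included in transfected HEK293 cells. Compound exposure lasted 30-36 h at 37C, with 4.5 mM final sodium butyrate as control, followed by a ONE-Glo read.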
NPC1 promoter act: activators of NPC1 promoter; 320,000 tested, 2.4% active; AID 485313; Huh7 NPC1 promoter luciferase reporter, 24 h; Potency, µM (series often up to 9.22 µM), for inactives: at the top dose activation, most hits filed as activators; note: % of control where 0% means no effect; nearly all actives have a fitted effect of over 60% in size
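Huh7 reporter cells (NPC1 promoter driving luciferase) are dosed with compound for 24 h at 37 °C, 5% CO2; luciferase detection reagent is then added and luminescence measured after 10 min at ambient temperature.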
FLuc modulator: firefly luciferase modulation, counter-screen for miR-21 project. P08659. purified FLuc, Km substrates, luminescence inhibition. Potency, µM (doses to about 57.5 µM), for the others: at the highest dose activity change, negative = inhibition, most hits filed as inhibitors. 360,000 tested, 6.9% active. AID 588342;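 note: plate controls were vehicle for no effect and reference inhibitor for full effect; nearly all actives have a fitted effect of over 55% in size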
Target sequence (P08659 whole entry, looked up): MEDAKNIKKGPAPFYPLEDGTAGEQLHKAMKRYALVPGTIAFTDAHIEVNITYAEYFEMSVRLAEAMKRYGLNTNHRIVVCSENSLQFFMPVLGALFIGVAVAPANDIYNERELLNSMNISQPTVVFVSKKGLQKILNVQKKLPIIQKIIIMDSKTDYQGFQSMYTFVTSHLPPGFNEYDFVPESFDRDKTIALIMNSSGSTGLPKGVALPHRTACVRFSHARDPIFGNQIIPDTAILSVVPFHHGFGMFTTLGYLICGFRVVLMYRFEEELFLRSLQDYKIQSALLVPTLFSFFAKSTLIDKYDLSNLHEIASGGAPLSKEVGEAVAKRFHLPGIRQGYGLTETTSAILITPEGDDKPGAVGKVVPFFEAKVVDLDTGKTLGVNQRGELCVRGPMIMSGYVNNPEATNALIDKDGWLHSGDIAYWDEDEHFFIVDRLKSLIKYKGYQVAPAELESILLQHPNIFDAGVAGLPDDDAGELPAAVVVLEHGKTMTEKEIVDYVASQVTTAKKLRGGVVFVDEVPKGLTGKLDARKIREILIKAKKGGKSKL
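Purified P. pyralis luciferase, 10 nM final, with Km-level 10 uM D-luciferin and 10 uM ATP in 50 mM Tris acetate pH 7.5, 10 mM Mg acetate, 0.01% Tween-20, 0.05% BSA; 6-point qHTS titration about 60 µM downward; luminescence read.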
KinaseGlo FLuc: counter-screen: inhibitors of Kinase-Glo firefly luciferase; AID 1379; Kinase-Glo luciferase, ATP luminescence, 8 min; Q27757; Potency, µM (doses to about 38.3 µM), inactives show at the highest dose activity change, negative = inhibition, actives largely listed as inhibitors; 200,000 tested, 0.28% active; note: % is set by controls: 0 for no effect and ±100 for the full control effect; nearly all actives have a fitted effect of over 60% in size
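Compound is pinned into ATP-containing buffer (10 uM ATP, imidazole pH 7.2, 7 mM MgCl2). Kinase-Glo luciferase reagent is then added. Light output is recorded following an 8-min room-temperature incubation.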
ELG1 genotox: inducers of genotoxicity in HEK293T ELG1-luciferase cells; HEK293T ELG1-luciferase reporter, luminescence, 16 h; Potency, µM (series often up to 46 µM), without a hit: top-dose activity change, positive = activation, usual class: activators; 330,000 tested, 1.3% active; note: % of control where 0% means no effect; nearly all actives have a fitted effect of over 60% in size
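HEK293T cells expressing luciferase-tagged ELG1 were exposed to compound or DMSO vehicle for 16 hr at 37 °C and 5% CO2. Luciferase activity was then measured with ONE-Glo after 30 min at room temperature.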
The depositor's hits bear a star; ? = inconclusive; . = no result shown; [ ] = dose if it differs, or a comment. Calls come from the whole dose curve; as a rule, active = well fitted curve in the direction sought with a large enough effect; inconclusive = small, poorly fitted or top-dose-only effect, or another doubt; inactive = no such curve, though single readings can be large; an effect the other way counts as inactive or inconclusive. Potency is the fitted concentration of half-maximal effect.

SMILES	Rab9 prom act	SMN2 splice enh	NPC1 promoter act	FLuc modulator	KinaseGlo FLuc	ELG1 genotox
CC(NC(=O)CCn1c(=O)c2cccn2c2ccc(F)cc21)c1ccccc1 (configuration not stated)	.	.	.	2.9%	.	.
COc1cc(-c2nc3cnccn3c2Nc2ccc(C(C)C)cc2)ccc1O	-1.6%	-9.4%	-1.7%	-0.7%	19.7%	14.5%
Cc1ccc(N/C=C/C(=O)c2ccc(C)cc2)cc1	1.58µM*	.	1.41µM*	0.757µM*	-14.2%	?
CC1=C(C(=O)Nc2ccccc2Cl)C(c2cccc(O)c2)n2ncnc2N1 (configuration not stated)	.	.	.	-1.8%	.	.
Cc1ccc(C)n1-c1nnc(N2CCCC(C(=O)NCc3ccc(F)cc3)C2)s1 (configuration not stated)	.	1.3%	.	-7.4%	.	.
COc1cc2c(=O)c(C(=O)c3ccc(C)c(C)c3)cn(Cc3ccc(F)cc3)c2cc1OC	.	-3.7%	.	0.0%	.	.
Cc1oc2ncn(CC(C)C)c(=O)c2c1C(=O)N(CCN(C)C)Cc1ccccc1	.	.	.	0.1%	.	.
O=C(Nc1ccccc1C(=O)O)c1cc(S(=O)(=O)N2CCOCC2)cs1	4.4%	8.6%	0.6%	19µM*	-0.3%	0.6%
CCCCN(C)C(=O)CCC(=O)Nc1ccc2nc(N3CCOCC3)cc(C)c2c1	?	20µM*	?	?	0.2%	5.9%
CCCc1cc(=O)n2[nH]c(-c3ccc(C)cc3)cc2n1	3.98µM*	12.6µM*	3.98µM*	9.53µM*	0.3%	?
COc1ccc(C(=O)c2oc3ccc(OC)cc3c2N)cc1	2.82µM*	14.1µM*	2.82µM*	7.57µM*	1.5%	13µM*
COc1ccc(N2Cc3cccc(C(=O)Nc4ccc(F)cc4)c3C2=O)cc1	.	-13.4%	.	1.6%	.	.
Cc1ccc2nc(NC(=O)c3ccccn3)sc2c1	?	.	?	0.169µM*	.	0.164µM*
Cc1cc(Oc2c(C(F)(F)F)oc3c(CN4CCC(C)CC4)c(O)ccc3c2=O)cc(C)c1Cl	.	0.0%	.	-0.6%	.	.
CC(C)(C)c1ccc(/C=C2\SC(=O)N(CCNC(=O)c3cccc(S(=O)(=O)N4CCOCC4)c3)C2=O)cc1	0.891µM*	-53.1%	0.708µM*	0.536µM*	-2.0%	?
CCN(C[C@H]1N[C@@](Cc2ccccc2)(C(=O)OC)[C@H]2C(=O)N(C)C(=O)[C@@H]12)C(=O)COC	.	.	.	.	.	1.5%
O=C(CC1Nc2ccccc2NC1=O)NCCc1ccccc1 (configuration not stated)	-2.1%	-8.2%	-0.9%	-1.6%	-3.8%	-2.8%
O=C(Nc1ccc2c(c1)C(=O)NC2=O)c1ccc(Cl)s1	2.3%	.	-3.7%	-1.4%	.	4.1%
Cc1ccc(NC(=O)C2CCC(CNS(=O)(=O)c3csc(C(N)=O)c3)CC2)cc1Cl (configuration not stated)	.	.	.	-1.2%	.	.
CCOC(=O)c1cc2c(nc1N)CCCC2	7.0%	.	0.1%	-2.7%	.	-0.1%
O=C(O)c1cccc(-n2cc(-c3cccc(C(F)(F)F)c3)cn2)c1	0.355µM*	.	0.316µM*	1.2µM*	.	?
O=C(Nc1ccc(Cl)cc1)N1CC=CCC1	?	-10.2%	?	16.9µM*	1.3%	21.9%
CCN1CCN(c2cc(C)c3cc(NC(=O)CCC(=O)N4CCN(c5ccccc5OC)CC4)ccc3n2)CC1	4.8%	.	13.9%	15.1µM*	.	2.1%
O=C(Nc1ccccc1F)c1ccc(Br)o1	14.8%	22.1%	9.6%	?	-10.0%[39.9 µM]	13.8%
COc1nc2cc(C)ccc2cc1-c1noc(-c2cccnc2)n1	0.6%	-8.3%	5.5%	2.4%	4.0%	-0.4%
SMILES	Rab9 prom act	SMN2 splice enh	NPC1 promoter act	FLuc modulator	KinaseGlo FLuc	ELG1 genotox
Clc1ccccc1/C=C/c1nc(-c2cccnc2)no1	0.631µM*	.	1.26µM*	1.69µM*	.	?
Cc1ccccc1NC(=O)/C(C#N)=C/c1ccc(-c2ccc(Cl)c(C(=O)O)c2)o1	3.16µM*	.	2.82µM*	19µM*	.	11.9%
Cc1ccc(NC2c3ncccc3C(=O)N2c2ccccc2C)cc1C (configuration not stated)	-4.2%	-2.7%	5.2%	23.9µM*	-1.1%	0.6%
COc1cccc(/C=C/C(=O)OCC(=O)Nc2ccc(Cl)c(S(=O)(=O)N(C)C)c2)c1OC	-2.0%	5.0%	-0.3%	13.5µM*	1.4%	2.1%
COc1ccc2oc(C(=O)NCCC(C)C)c(C)c2c1	?	11.2µM*	3.16µM*	3.38µM*	-0.7%	?
C=C1C=C(C(F)F)n2ncc(C(=O)NCCc3ccc(OC)c(OC)c3)c2N1	.	.	.	3.7%	.	.
COc1ccc(C2CC(=O)c3c([nH]c(C(=O)OC4CCCCCC4)c3C)C2)cc1 (configuration not stated)	.	-16.7%	.	2.0%	.	.
Cc1ccc2oc(C(=O)NC3CCS(=O)(=O)C3)c(C)c2c1 (configuration not stated)	14.2%	.	16.9%	-16.3%	.	17.3%
Cc1ccc(/C=C/C(=O)NN2CCN(C)CC2)cc1	10.7%	.	8.5%	-2.3%	.	7.8%
C=C(C)C1CC=C(C)/C(=N/NC(=O)COc2ccccc2Cl)C1 (configuration not stated)	-7.6%	-24.4%	0.7%	4.8%	-1.6%	-7.2%
O=C(COc1ccc(Cl)cc1Cl)Nc1cccnc1	-4.6%	-9.3%	17.9%	6.75µM*	-2.7%	?
CCOC(=O)Cc1cc(=O)n2[nH]c(-c3ccc(Cl)cc3)cc2n1	0.0%	19.0%	2.7%	13.5µM*	3.8%	4.4%
COc1cn(-c2ccccc2)nc1C(=O)Nc1ccc(C)cc1Cl	14.5%	.	1.0%	6.75µM*	.	27.3%
CCOC(=O)c1ccc(N2C(=O)c3n[nH]c(C)c3C2c2ccco2)cc1 (configuration not stated)	-3.9%	-33.8%	?	-0.8%	-7.0%	-1.7%
CCCC(=O)Nc1nnc(SCc2cc(=O)n3ccccc3n2)s1	.	.	.	4.2%	.	.
CC(C)(C)C(=O)OCc1nc(-c2ccc(Cl)cc2)cs1	4.47µM*	.	3.55µM*	1.2µM*	.	?
CCOc1cc(C2C(C(=O)OC)=C(C)NC3=C2C(=O)c2ccccc23)cc(Br)c1OCC (configuration not stated)	.	-0.7%	.	5.9%	.	.
O=C(CSc1ccccc1)Nc1ccc2c(c1)OCCO2	0.631µM*	.	0.891µM*	2.39µM*	.	1.64µM*
CCC(=NCc1ccccc1)c1c(C(F)(F)F)[nH]n(-c2nc3ccccc3s2)c1=O	2.9%	-1.7%	19.8%	12µM*	-0.7%	?
C=CC1=C(C(=O)O)N2C(=O)[C@@H](NC(=O)C(N=O)c3csc(N)n3)[C@H]2SC1 (some centres not stated)	.	.	.	.	-0.1%[39.9 µM]	.
O=C(N/N=C/c1ccc2ncccc2c1)c1cccc([N+](=O)[O-])c1	13.7%	.	13.8%	3.38µM*	.	1.8%
Cc1sc(=NC(=O)c2ccco2)n(C)c1-c1ccc(F)cc1	2µM*	3.55µM*	2.82µM*	2.39µM*	-3.0%	?
O=C(NC1CC1)c1cc(-c2cccs2)on1	.	.	.	10.7µM*	.	.
